The list is not random: actives were taken first. Their share in the collection is about 3.8%.
VDR inh: Inhibitors of the vitamin D receptor (VDR): qHTS | Vitamin D3 receptor (Homo sapiens), P11473 | VDR-SRC2-3 peptide fluorescence polarization, 2 h | Potency, µM, most hits filed as inhibitors | actives 0.93% (n = 400,000) | AID 504847, 2011
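VDR–SRC2-3 interaction, FP format. Cmpds 23 nl via pintool, brief spin, 2 h ambient incubation.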
KCNH2 WT inh: qHTS for Inhibitors of KCHN2 3.1: Wildtype qHTS | U2OS, BacMam KCNH2, thallium flux FluxOr; stronger effect = lower value | activity change, % at 1.84 µM | actives 0.37% (n = 340,000);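 active means maximum activity change below -70%; inconclusive means maximum activity change between -70% and -50%; inactive means maximum activity change above -50%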
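U2OS cells were transduced with wild-type KCNH2 virus (2.03 x 10^8 / mL) for 4 h at room temperature, then cultured overnight at 37 C. Thallium flux was read with FluxOr dye. Rate constants were normalized to DMSO controls.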
MBNL1 CUG block: qHTS Assay for Inhibitors of MBNL1-poly(CUG) RNA binding; Muscleblind-like protein 1 (Homo sapiens), Q9NR56; TR-FRET MBNL1-His/biotin-(CUG)12 binding, 665/545 ratio; Potency, µM (doses to about 57.5 µM), most hits filed as inhibitors; actives 0.036% (n = 280,000); AID 2675, 2010; active means well fitted inhibition curve with a large enough effect in the signal ratio, with a control signal flat, not every such curve was filed as active; inconclusive means small, poorly fitted or top-dose-only effect, or effect the other way, or a change in a side signal; inactive means no such curve, though single readings can be large or run the other way; the % refers to the signal ratio
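Compounds (final 92 nM to 58 uM) are added to His-tagged MBNL1 and biotin-(CUG)12, then terbium anti-His antibody and streptavidin-XL665 (5 nM final). After 60 min at room temperature, the 665/545 nm ratio is read.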
CBFb-RUNX1 inh: qHTS Assay for Compounds Blocking the Interaction Between CBF-beta and RUNX1 for the Treatment of Acute Myeloid Leukemia | Potency, µM (highest dose often 59.8 µM), hits mostly inhibitors | 230,000 tested, under 10 active | AID 1477, 2009 | AlphaScreen CBFb-His/RUNX1-biotin binding, biochemical
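CBF-beta (His) and RUNX1 (biotin), 30 nM each; 20 min preassociation; + compound, 15 min; + beads 50 ng each (Ni, streptavidin), 90 min; RT; AlphaScreen read.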
PLK1 PBD block: qHTS for Inhibitors of PLK1-PDB (polo-like kinase 1 - polo-box domain): Primary Screen; Plk1 PBD binding of FITC phosphopeptide, fluorescence polarization; actives 2.8% (n = 360,000); Potency, µM, most hits filed as inhibitors; Serine/threonine-protein kinase PLK1 (Homo sapiens), P53350; further: series mostly up to about 57 µM; nearly all actives have a fitted effect of over 65% in size
Target sequence (P53350 whole entry, looked up, the tested form may be a part): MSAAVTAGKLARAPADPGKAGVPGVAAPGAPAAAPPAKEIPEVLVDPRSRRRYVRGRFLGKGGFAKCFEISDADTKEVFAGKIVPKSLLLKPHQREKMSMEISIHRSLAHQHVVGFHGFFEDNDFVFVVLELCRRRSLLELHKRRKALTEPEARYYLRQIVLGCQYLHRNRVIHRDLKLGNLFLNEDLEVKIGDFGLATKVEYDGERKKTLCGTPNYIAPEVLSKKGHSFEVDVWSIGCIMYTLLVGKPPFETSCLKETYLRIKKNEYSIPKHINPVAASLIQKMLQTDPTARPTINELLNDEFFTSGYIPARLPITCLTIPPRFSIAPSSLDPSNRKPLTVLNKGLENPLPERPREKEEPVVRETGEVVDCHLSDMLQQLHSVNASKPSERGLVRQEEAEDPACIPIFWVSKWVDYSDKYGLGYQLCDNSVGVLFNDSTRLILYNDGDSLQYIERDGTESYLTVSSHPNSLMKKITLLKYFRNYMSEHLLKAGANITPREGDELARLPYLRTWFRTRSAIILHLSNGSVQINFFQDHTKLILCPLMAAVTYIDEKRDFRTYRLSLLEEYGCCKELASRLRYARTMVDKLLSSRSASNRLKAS
KCNH2 3.1 block: qHTS for Inhibitors of KCHN2 3.1: Mutant qHTS | Potassium voltage-gated channel subfamily H member 2, brain isoform KCNH2 3.1 (human) | U2OS KCNH2 3.1, thallium flux FluxOr; stronger effect = lower value | activity change, % (tested at about 1.8 µM) | actives 0.95% (n = 340,000) | AID 720553, 2013;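 active means maximum activity change below -70%; inconclusive means maximum activity change from -70% to -50%; inactive means maximum activity change above -50%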;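 further: thallium influx rate constant from kinetic fluorescence after stimulation buffer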
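Virally transduced U2OS (3.1 isoform, 4 h infection in dark at RT) → overnight 37 C → FluxOr + Red40 in HBSS/HEPES, 45 min → stimulation buffer, 2 min kinetic read → rate constant vs DMSO controls.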
VDR inh confirm: qHTS for Inhibitors of the vitamin D receptor (VDR): Hit Validation in Primary Screen. actives 89% (n = 840). AID 602199, 2012. Potency, µM, actives largely listed as inhibitors. shares compounds with VDR inh. VDR-coactivator inhibition assay, qHTS confirmation
VDR FP fluor: qHTS for Inhibitors of the vitamin D receptor (VDR): Hit Validation using a Fluorescein Assay; shares compounds with VDR inh; Potency, µM (doses to about 57.1 µM), usual class: inhibitors; VDR-coactivator binding, fluorescein fluorescence polarization; actives 48% (n = 840)
VDR bla: qHTS for Inhibitors of the vitamin D receptor (VDR): Hit Validation using a Beta-Lactamase Assay | shares compounds with VDR inh | VDR beta-lactamase reporter cells, FRET ratio; cells co-treated with VDR agonist LG190178 | Potency, µM (highest dose often 46.1 µM), usual class: inhibitors | actives 23% (n = 840)
VDR cytotox: qHTS for Inhibitors of the vitamin D receptor (VDR): Hit Validation using a Cytotoxicity Assay; shares compounds with VDR inh; cytotoxicity counter-screen, cell viability, qHTS; Potency, µM (doses to about 48.3 µM), actives largely listed as cytotoxic; actives 18% (n = 840); AID 602204, 2012; further: nearly all actives have a fitted effect of over 75% in size
TbPYK confirm: qHTS of Trypanosoma Brucei Inhibitors: Confirmatory Assay for Cherry-picked Compounds | shares compounds with PLK1 PBD block | recombinant TbPYK, Kinase-Glo ATP luminescence | Potency, µM (titrated, usually from 76.9 µM), hits mostly inhibitors | actives 67% (n = 890); further: nearly all actives have a fitted effect of over 70% in size
TbPYK orthogonal: qHTS of Trypanosoma Brucei Inhibitors: Orthogonal Assay for Cherry-picked Compounds; shares compounds with PLK1 PBD block; recombinant TbPYK, ADP-Glo luminescence, 60 min; Potency, µM (titrated, usually from 76.9 µM), usual class: inhibitors; actives 62% (n = 890); AID 720584, 2013; further: nearly all actives have a fitted effect of over 75% in size
Hits are given with their value; 0 = inactive; ? = inconclusive; - = no result shown; [ ] = dose if it differs, or a comment. Unless noted, the call rests on the fitted dose curve; in most records, active means well fitted curve in the direction sought with a large enough effect; inconclusive means small, poorly fitted or top-dose-only effect, or another doubt; inactive means no such curve, though single readings can be large; an effect the other way counts as inactive or inconclusive.

SMILES | VDR inh | KCNH2 WT inh | MBNL1 CUG block | CBFb-RUNX1 inh | PLK1 PBD block | KCNH2 3.1 block | TbPYK confirm | TbPYK orthogonal | others
COc1ccc(OC)c(N=c2ssnc2Cl)c1 | ? | 0 | 0 | 0 | 2.7µM | 0 | 16µM | 14µM
COc1ccccc1CNC(=O)c1cc2ccc3ccc(C)[nH]c3c2n1 | 0 | - | - | - | - | - | - | -
CCOC(=O)c1c(NS(=O)(=O)c2ccc(Br)cc2)sc2c1CCC2 | 0 | 0 | - | - | 21µM | 0 | 35µM | ?
CC1Cn2c(C(=O)NCCc3ccc(Cl)cc3)cc3cccc(c32)S1 (stereo unspecified) | 0 | - | - | - | - | - | - | -
CCCN1C(C(=O)c2ccccc2)=C(OC(=O)c2ccc(F)cc2)c2ccccc2S1(=O)=O | 0 | - | - | - | - | - | - | -
Clc1ccc(-c2nnn3c2nc(N2CCCCC2)c2ccccc23)cc1 | 0 | - | - | - | - | - | - | -
COc1ccccc1-n1c(=S)[nH]c2c(sc(=S)n2-c2ccccc2C)c1=O | ? | 0 | ? | 0 | 26.7µM | 0 | 5.01µM | 14.1µM
Cc1ccc(C)c(NC(=O)N2CCN(C(=O)c3nsc4ccccc34)CC2)c1 | 0 | - | - | - | - | - | - | -
COc1ccc(-c2nc3nc(C)cc(Nc4ccc(C(C)=O)cc4)n3n2)cc1 | 0 | - | - | - | - | - | - | -
Cc1cc(Br)ccc1NC(=O)CN(C)C(=O)Cn1c(=O)cnc2ccccc21 | 0 | 0 | 0 | - | 0 | 0 | ? | ?
Cc1ccc2nc(SCC(=O)N(CC(C)C)c3c(N)n(CC(C)C)c(=O)[nH]c3=O)[nH]c2c1 | 0 | 0 | 0 | 0 | 0 | 0 | - | -
CC(=O)N1CC[n+]2c(-c3ccc(Cl)cc3)csc21 | 20µM | 0 | 0 | 0 | 5.97µM | 0 | 15.8µM | 7.08µM
COc1ccc2[nH]c3c4c(ccc3c2c1)C(=O)C=CC4=O | ? | 0 | 0 | 0 | ? | ? | 5µM | ? | VDR inh confirm=7.1;VDR FP fluor=5µM;VDR bla=6.5µM;VDR cytotox=?
CC(C)CCNC(=O)c1ccc(Cn2c(=O)c3cccn3c3cccnc32)cc1 | 0 | - | - | - | - | - | - | -
O=[N+]([O-])c1cccc(/C=N/Nc2nccnc2Cl)c1 | 0 | 0 | ? | 0 | 0 | 0 | - | -
NC(=O)c1c(N)sc2c1CCCCC2 | 79µM | 0 | 0 | 0 | ? | 0 | ? | ? | VDR inh confirm=18;VDR FP fluor=14µM;VDR bla=0;VDR cytotox=0
Oc1ccc(/C=N/Nc2nccnc2Cl)cc1 | 0 | 0 | ? | 0 | 0 | 0 | 16µM | 0
COc1ccc(N(CC(=O)NCCSC(C)(C)C)S(C)(=O)=O)c(OC)c1 | 0 | 0 | 0 | 0 | 0 | 0 | 18µM | ?
CCOC(=O)c1cc2c(=O)n3cccc(C)c3nc2n(CCCOC)c1=NC(=O)c1cccnc1 | 0 | 0 | ? | 0 | 0 | 0 | - | -
Cc1ccc(SCc2nc(-c3ccccn3)no2)cc1 | 0 | 0 | 0 | 0 | 0 | 0 | - | -
O=C(Nc1nc(-c2ccccn2)cs1)c1ccc2c(c1)OCCO2 | 0 | 0 | 0 | 0 | 0 | 0 | - | -
O=S(=O)(Nc1cccc2cccnc12)c1cccs1 | 0 | - | - | - | - | - | - | -
C[C@H]1Cc2c(COc3ccccc3)nc3c(c2CO1)CN(S(=O)(=O)c1ccc2c(c1)OCCN2C)CC3 | - | - | - | 0[13.1 µM] | - | - | - | -
CC(C)CC1C(=O)N(Cc2cn(CCC3OCCCO3)nn2)CCS(=O)(=O)N1Cc1ccc(-c2ccccc2)cc1 (stereo unspecified) | - | 0 | - | - | 0 | 0 | - | -
C#CCOc1ccc(C(=O)N(C)c2ccccc2I)cc1 | 0 | - | - | 0 | - | - | - | -
SMILES | VDR inh | KCNH2 WT inh | MBNL1 CUG block | CBFb-RUNX1 inh | PLK1 PBD block | KCNH2 3.1 block | TbPYK confirm | TbPYK orthogonal | others
COC(=O)C1=C(C)NC(=O)/C1=C\c1ccc2c(c1)OCO2 | 0 | 0 | 0 | 0 | 0 | 0 | - | -
Cc1ccc(/C=C/C(=O)N2CC(C)CC(C)C2)o1 (stereo unspecified) | ? | 0 | 0 | 0 | 27µM | 0 | ? | 32µM
COc1ccc(OC)c(N=C2C(=O)Nc3ccccc32)c1 | 0 | 0 | ? | 0 | 0 | 0 | - | -
Cn1cnc([N+](=O)[O-])c1NC(C)(C)C | 0 | 0 | 0 | 0 | 0 | 0 | - | -
CC(C)(C)c1cc(C(c2cccnc2)N2CCN(CCO)CC2)cc(C(C)(C)C)c1O (stereo unspecified) | 25µM | 0 | 0 | 0 | 1.9µM | 0 | 0.32µM | 2.8µM | VDR inh confirm=3.8;VDR FP fluor=4µM;VDR bla=16µM;VDR cytotox=?
O=C1c2cccc3cccc(c23)C(=O)C1(O)O | ? | 0 | - | - | ? | 0 | 6.31µM | 5.01µM
CN1CCN(C(=O)c2sc(=S)n(-c3ccccc3)c2N)CC1 | 45µM | 0 | ? | 0 | 1.5µM | 0 | 0.63µM | 0.89µM | VDR inh confirm=11;VDR FP fluor=?;VDR bla=0;VDR cytotox=0
CC(=O)Nc1sc2c(c1C#N)CCCC2 | 0 | 0 | 0 | 0 | 0 | 0 | - | -
Cc1cccc(NC(=O)N2CCC(CN3CCCCCC3)CC2)c1C | 0 | - | - | - | - | - | - | -
O=C(/C=C1\C(=O)Nc2ccccc21)/C=C1\C(=O)Nc2ccccc21 | 56µM | 0 | 0 | 0 | 8.4µM | 0 | 18µM | 18µM | VDR inh confirm=12;VDR FP fluor=?;VDR bla=?;VDR cytotox=?
O=C1C2C(C(=O)N1/N=C/c1ccc(N3CCCCC3)o1)C1C=CC2C12CC2 (stereo unspecified) | 89.1µM | 0 | ? | 0 | 0 | 0 | 28.2µM | 31.6µM
